# Assay results published in PubChem BioAssay (Tox21).
# Records with an inconclusive call do not appear. Calls of active or inactive are those of the source. Calls follow the shape of the dose curve; as a rule, active = well fitted cell-killing curve with a large enough effect in the repeat runs; inconclusive = weak or mixed curves, or effect the other way; inactive = no such curve, though single readings can be large or run the other way.
# Experiment: qHTS assay to identify small molecule agonists of the RXR signaling pathway - cell viability counter screen (AID 1159529); also: nearly all actives have a fitted effect of over 50% in size
# Settings: RXR-alpha-bla HEK293T viability, CellTiter-Glo, 16 h; series mostly up to 76.8 µM; activity change, negative = cytotoxicity: at the top concentration
# From the text: National Center for Advancing Translational Sciences [NCATS]
# NIH Chemical Genomics Center [NCGC]
# U.S. Environmental Protection Agency [EPA]
# National Institutes of Environmental Health Sciences [NIEHS]
# National Toxicology Program [NTP]
# U.S. Food and Drug Administration [FDA]
# The Retinoid X receptor (RXR), a nuclear hormone receptor expressed in liver, spleen, placenta, epidermis, central nervous system. These receptors are able to form homo and heterodimers with other nuclear receptors and due to this heterodimerizing ability, RXR functions as master regulators producing diverse physiological effects. Three subtypes of RXR exist; alpha, beta and gamma. Retinoid X receptor alpha (RXR-alpha) has potential roles in metabolic signaling pathways, skin alopecia, dermal cysts, cardiac development, insulin sensitization etc. Therefore screening environmental chemicals on RXR-alpha signaling can be used for the studies focused on such therapeutic applications. For quantification of RXR-alpha ligands signaling, GeneBLAzer RXR alpha-UAS-bla HEK 293T (Life Technologies, Carlsbad, CA) cells containing a beta-lactamase reporter-gene under control of Retinoid X receptor-alpha response element were used to screen Tox21 10K library. The cytotoxicity of the Tox21 compound library against the RXR-alpha HEK 293T cell line was tested in parallel by measuring cell viability using CellTiter-Glo assay (Promega Corporation, Madison, WI) in the same wells.
# Tox21 Assay Protocol Summary:
# RXR-alpha HEK 293T cells were dispensed at 2,000 cells/6 uL of assay medium containing 2% charcoal-stripped FBS using a Multidrop Combi (ThermoFisher Scientific, Waltham, MA) dispenser. The assay was performed in black wall/clear-bottom 1536-well plates (Greiner Bio-One North America Inc. Monroe, NC). Tetraoctyl ammonium bromide was used as a positive control in the cytotoxicity screen. After the assay plates were incubated at 37 C and 5% CO2 for 5 hr, 23 nL of compounds dissolved in DMSO, positive control or DMSO only were transferred to the assay plate by a Pintool station (Kalypsys, San Diego, CA). The assay plates were incubated at 37 C and 5% CO2 for 16 hr. One uL of LiveBLAzer B/G FRET substrate (Life Technologies) was added using a Flying Reagent Dispenser (FRD) (Aurora Discovery, San Diego, CA) and the plates were incubated at room temperature for 2 hr. Fluorescence intensity (405 nm excitation, 460/530 nm emission) was measured using an Envision plate reader (PerkinElmer, Shelton, CT). For cytotoxicity, 4 uL/well of CellTiter-Glo reagent was added into the assay plates using an FRD. After 30 min incubation at room temperature, the luminescence intensity was measured using a ViewLux plate reader (PerkinElmer).
# % is scaled to controls: 0 for no effect and ±100 for the full control effect.
row,SMILES,"activity change, negative = cytotoxicity"
1,CC(=O)CCc1ccc2c(c1)OCO2,-4.06% (inactive)
2,CC(COc1ccc(Oc2ccccc2)cc1)Oc1ccccn1 (stereo not given),-0.0064% (inactive)
3,CCSC(=O)N(CC)C1CCCCC1,14.6% (inactive)
4,COC(=O)COc1ccc(Cl)cc1Cl,14.4% (inactive)
5,O=C(O)c1ccc2[nH]cc(CCCCN3CC=C(c4ccccc4)CC3)c2c1,7.82% [at 35.3 µM] (inactive)
6,CN1C(=S)CN=C(c2ccccc2)c2cc(Cl)ccc21,23.9% [at 35.3 µM] (inactive)
7,CC(C)CC(N(C)C)C1(c2ccc(Cl)cc2)CCC1 (stereo not given),-9.52% [at 35.3 µM] (inactive)
8,CCCCOC(=O)[C@@H](C)Oc1ccc(Oc2ccc(C#N)cc2F)cc1,2.69% (inactive)
9,CCC1(c2ccccc2)C(=O)NC(=O)NC1=O,3.39% (inactive)
10,CCC#N,2.23% (inactive)
11,COc1ncc(F)c2nc(S(=O)(=O)Nc3c(F)cccc3F)nn12,-4.92% [at 35.3 µM] (inactive)
12,CC(C)NCC(O)c1ccc(N)c(C#N)c1 (stereo not given),-0.993% [at 35.3 µM] (inactive)
13,O=C(O)C(Br)CBr (stereo not given),-5.76% (inactive)
14,Clc1ccccc1N1CCNCC1,-9.43% [at 35.3 µM] (inactive)
15,O=[N+]([O-])c1ccc2c3c(cccc13)CC2,-17.1% (inactive)
16,CC(C)(C)C(=O)C(Oc1ccc(Cl)cc1)n1cncn1 (stereo not given),-7.29% (inactive)
17,O=P(O)(Oc1ccccc1)Oc1ccccc1,-2.35% (inactive)
18,CCc1cc2c(s1)-n1c(C)nnc1CN=C2c1ccccc1Cl,14.7% [at 35.3 µM] (inactive)
19,COP(=S)(OC)Oc1c(Cl)cc(C)cc1Cl,-2.68% (inactive)
20,CC1(C(=O)Nc2ccc(O)c(Cl)c2Cl)CCCCC1,-13.1% (inactive)

row,SMILES,"activity change, negative = cytotoxicity"
1,O=C(Cc1ccccc1)OCc1ccccc1,-16.7% (inactive)
2,CCN(Cc1ccc(Cl)nc1)/C(=C/[N+](=O)[O-])NC,-0.0079% [at 35.3 µM] (inactive)
3,COC(=O)C(C)Oc1ccc(Oc2ccc(Cl)cc2Cl)cc1 (stereo not given),-1.73% (inactive)
4,CCOP(=S)(OCC)SCSc1ccc(Cl)cc1,-17.2% (inactive)
5,CCC(=O)C(CCN(C)C)(c1ccccc1)c1ccccc1,-21.8% [at 35.3 µM] (inactive)
6,CCCCN(CCCCO)N=O,-4.01% (inactive)
7,CCC(Cl)[N+](=O)[O-] (stereo not given),0.0076% (inactive)
8,CCOP(=S)(OCC)Oc1ncn(-c2ccccc2)n1,-15.3% (inactive)
9,CNC(=O)O/N=C(\C)SC,4.71% (inactive)
10,OC(c1ccc(F)cc1)(c1cncnc1)c1ccccc1Cl (stereo not given),-8.7% (inactive)
11,CN1C[C@@H](NS(=O)(=O)N(C)C)C[C@@H]2c3cccc4c3c(cn4C)C[C@H]21,4.67% [at 35.3 µM] (inactive)
12,CNC(=O)Oc1c(C(C)(C)C)cc(C)cc1C(C)(C)C,0.671% (inactive)
13,CCOc1nc(C(Cl)(Cl)Cl)ns1,6.45% (inactive)
14,CC(C)CC#N,-13.3% (inactive)
15,CCOC(=O)N(C)C(=O)CSP(=S)(OCC)OCC,4.21% (inactive)
16,O=[N+]([O-])c1cc(Cl)c(Cl)c(Cl)c1,-0.645% (inactive)
17,c1ccc(N2CCNCC2)cc1,-4.87% [at 35.3 µM] (inactive)
18,CN/C(=N\[N+](=O)[O-])NCC1CCOC1 (stereo not given),1.88% (inactive)
19,O=C1OC(=O)C2C1C1(Cl)C(Cl)=C(Cl)C2(Cl)C1(Cl)Cl (stereo not given),-0.513% (inactive)
20,ClC(Br)Br,7.54% (inactive)
